Molecules are shown by their SMILES. Calls of active or inactive are those of the source. The calls were made as follows: active = hit-call score of the fitted dose curve at least 0.9, where 1 is the maximum; inactive = score below 0.9.

Read-out in assay [1]: Human Leukocyte Antigen - DR isotype (HLADR), HLA-DRA (gene 3122)
The assay is described as follows: BSK_BE3C_HLADR: BioMAP Diversity Plus: BE3C Assay for Human Leukocyte Antigen - DR isotype (HLADR) Biomarker Activity (AID 2283032). Conditions: primary human bronchial epithelial cells; actives raise or lower the signal. The procedure, abridged: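 Signal came from an ELISA for HLA-DR in human bronchial epithelial primary cells harvested 24 h after treatment; gain- and loss-of-signal fitting used DMSO controls as reference.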

Read-out in assay [2]: Vascular cell adhesion molecule 1 (VCAM1), VCAM1 (gene 7412)
The assay is described as follows: BSK_4H_VCAM1: BioMAP Diversity Plus: 4H Assay for Vascular cell adhesion molecule 1 (VCAM1) Biomarker Activity (AID 2283033).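 As to outcome: cell-surface VCAM-1 protein measured by ELISA.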 Conditions: primary human endothelial cells (HUVEC); actives raise or lower the signal. An outline of the steps:
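Endpoint derived from bidirectional fitting against DMSO controls of VCAM-1 ELISA signal in umbilical vein endothelial cells sampled at 24 h following treatment.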

Read-out in assay [3]: Interferon-gamma inducible Protein 10 (IP10), CXCL10 (gene 3627)
Description: BSK_BE3C_IP10: BioMAP Diversity Plus: BE3C Assay for Interferon-gamma inducible Protein 10 (IP10) Biomarker Activity (AID 2283034). Conditions: primary human bronchial epithelial cells; actives raise or lower the signal. An outline of the steps: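 Using primary human bronchial epithelial cultures, the assay captures IP-10 by ELISA one day (24 h) after exposure. Parallel SRB staining of total protein flags overt cytotoxicity. Fits run bidirectionally relative to DMSO.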

Read-out in assay [4]: Monokine induced gamma interferon (MIG), CXCL9 (gene 4283)
Description: BSK_BE3C_MIG: BioMAP Diversity Plus: BE3C Assay for Monokine induced gamma interferon (MIG) Biomarker Activity (AID 2283035).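 Also: MIG protein measured by ELISA in BE3C cultures after 24 h of dosing.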 Conditions: primary human bronchial epithelial cells; actives raise or lower the signal. The procedure, abridged: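 MIG level was determined by ELISA after 24 h chemical treatment of primary human bronchial epithelial cells. Values were fitted bidirectionally with DMSO as the negative control and activity baseline.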

Read-out in assay [5]: Transforming growth factor beta 1 (TGFb1), TGFB1 (gene 7040)
Description: BSK_BE3C_TGFb1: BioMAP Diversity Plus: BE3C Assay for Transforming growth factor beta 1 (TGFb1) Biomarker Activity (AID 2283036;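 also: TGF-b1 protein level measured by ELISA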). Conditions: primary human bronchial epithelial cells; actives raise or lower the signal. An outline of the steps:
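In this human primary bronchial epithelial system, an ELISA quantified TGF-b1 one day after dosing. Endpoint changes in either direction were fitted relative to DMSO.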

Read-out in assay [6]: Plasminogen activator inhibitor-1 (PAI1), SERPINE1 (gene 5054)
Description: BSK_BE3C_PAI1: BioMAP Diversity Plus: BE3C Assay for Plasminogen activator inhibitor-1 (PAI1) Biomarker Activity (AID 2283037). To be noted: primary human bronchial epithelial cells; actives raise or lower the signal. The procedure, abridged:
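PAI-1 biomarker levels in treated human bronchial epithelial cells are determined by ELISA at 24 h. Both increases and decreases relative to DMSO are fitted.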

Read-out in assay [7]: urokinase plasminogen activator (uPA), PLAU (gene 5328)
The assay is described as follows: BSK_BE3C_uPA: BioMAP Diversity Plus: BE3C Assay for urokinase plasminogen activator (uPA) Biomarker Activity (AID 2283038).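 Also: uPA protein level quantified by ELISA in cell cultures; uPA read one day after compound addition.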 Conditions: primary human bronchial epithelial cells; actives raise or lower the signal. The procedure, abridged: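 Measured by ELISA: uPA from human primary bronchial epithelial cells 24 h after chemical treatment. Values derive from bidirectional curve fitting with DMSO serving as negative control. Total protein by SRB staining in parallel wells flagged overt cytotoxicity.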

Read-out in assay [8]: Urokinase-type plasminogen activator receptor (uPAR), PLAUR (gene 5329)
Description: BSK_BE3C_uPAR: BioMAP Diversity Plus: BE3C Assay for Urokinase-type plasminogen activator receptor (uPAR) Biomarker Activity (AID 2283039).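 As to outcome: uPAR protein level measured by ELISA on the cells; cells exposed to compound for one day before measurement.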 To be noted: primary human bronchial epithelial cells; actives raise or lower the signal. An outline of the steps: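 A uPAR ELISA serves as the readout, taken 24 h after treating primary human bronchial epithelial cells. Responses in either direction are fitted against DMSO, which defines baseline activity.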

Read-out in assay [9]: Interleukin-6 (IL6), IL6 (gene 3569)
The assay is described as follows: BSK_CASM3C_IL6: BioMAP Diversity Plus: CASM3C Assay for Interleukin-6 (IL6) Biomarker Activity for (AID 2283040). Conditions: primary human coronary artery smooth muscle cells; actives raise or lower the signal.

Read-out in assay [10]: Tissue plasminogen activator (tPA), PLAT (gene 5327)
The assay is described as follows: BSK_BE3C_tPA: BioMAP Diversity Plus: BE3C Assay for Tissue plasminogen activator (tPA) Biomarker Activity (AID 2283041).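 As to outcome: tPA level quantified by ELISA one day after compound addition.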 To be noted: primary human bronchial epithelial cells; actives raise or lower the signal. The procedure, abridged:
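Bidirectional curve fitting relative to DMSO defined activity, with tPA detected by ELISA in chemically treated human bronchial epithelial primary cells at 24 hours.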

Read-out in assay [11]: Interleukin-8 (IL8), CXCL8 (gene 3576)
The assay is described as follows: BSK_CASM3C_IL8: BioMAP Diversity Plus: CASM3C Assay for Interleukin-8 (IL8) Biomarker Activity (AID 2283042).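 Also: IL-8 protein level quantified by ELISA.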 Conditions: primary human coronary artery smooth muscle cells; actives raise or lower the signal.

Read-out in assay [12]: Human Leukocyte Antigen - DR isotype (HLADR), HLA-DRA (gene 3122)
Description: BSK_CASM3C_HLADR: BioMAP Diversity Plus: CASM3C Assay for Human Leukocyte Antigen - DR isotype (HLADR) Biomarker Activity (AID 2283043).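 Also: cell-surface HLA-DR protein level quantified by ELISA.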 Conditions: primary human coronary artery smooth muscle cells; actives raise or lower the signal.

Read-out in assay [13]: Macrophage colony-stimulating factor (MCSF), CSF1 (gene 1435)
Description: BSK_CASM3C_MCSF: BioMAP Diversity Plus: CASM3C Assay for Macrophage colony-stimulating factor (MCSF) Biomarker Activity (AID 2283044).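 Also: M-CSF protein amount quantified by ELISA after 24 h exposure.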 To be noted: primary human coronary artery smooth muscle cells; actives raise or lower the signal.

Read-out in assay [14]: Low-density lipoprotein receptor (LDLR), LDLR (gene 3949)
The assay is described as follows: BSK_CASM3C_LDLR: BioMAP Diversity Plus: CASM3C Assay for Low-density lipoprotein receptor (LDLR) Biomarker Activity (AID 2283045).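 Also: LDLR protein level on the cell surface quantified by ELISA.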 Conditions: primary human coronary artery smooth muscle cells; actives raise or lower the signal.

Read-out in assay [15]: Monocyte Chemoattractant Protein-1 (MCP1), CCL2 (gene 6347)
The assay is described as follows: BSK_CASM3C_MCP1: BioMAP Diversity Plus: CASM3C Assay for Monocyte Chemoattractant Protein-1 (MCP1) Biomarker Activity (AID 2283046).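 Also: MCP-1 level quantified by ELISA 24 h after dosing.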 Conditions: primary human coronary artery smooth muscle cells; actives raise or lower the signal.

Assay [16] in a line: BSK_CASM3C_Proliferation: Cell Proliferation Assessment in the BioMAP Diversity Plus: CASM3C Assay (AID 2283047).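 Also: sulforhodamine B total protein stain as relative cell number at 560 nm; sub-confluent cells exposed 48 h before staining; fitted both ways against DMSO so gain or loss of cell number.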 To be noted: primary human coronary artery smooth muscle cells.
Read-out in assay [17]: Monokine induced gamma interferon (MIG), CXCL9 (gene 4283)
Description: BSK_CASM3C_MIG: BioMAP Diversity Plus: CASM3C Assay for Monokine induced gamma interferon (MIG) Biomarker Activity (AID 2283048).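 Also: MIG protein level measured by ELISA.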 To be noted: primary human coronary artery smooth muscle cells; actives raise or lower the signal.

Read-out in assay [18]: serum amyloid A (SAA), SAA1 (gene 6288)
Description: BSK_CASM3C_SAA: BioMAP Diversity Plus: CASM3C Assay for serum amyloid A (SAA) Biomarker Activity (AID 2283049).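 Also: SAA protein level quantified by ELISA.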 To be noted: primary human coronary artery smooth muscle cells; actives raise or lower the signal.

Assay [19] can be described thus: BSK_CASM3C_SRB: Viability Assessment in the BioMAP Diversity Plus: CASM3C Assay (AID 2283050).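 Also: cells exposed to compound for 24 h.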 Conditions: primary human coronary artery smooth muscle cells.
Read-out in assay [20]: Thrombomodulin, THBD (gene 7056)
Description: BSK_CASM3C_Thrombomodulin: BioMAP Diversity Plus: CASM3C Assay for Thrombomodulin Biomarker Activity (AID 2283051).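 Also: thrombomodulin protein level measured by ELISA 24 h after dosing.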 To be noted: primary human coronary artery smooth muscle cells; actives raise or lower the signal.

The term AC50 denotes the concentration at which the activity in the assay is half-maximal. Turning to `CO[C@@H]1[C@H](OC(=O)NC(=O)CCl)CC[C@]2(CO2)[C@H]1[C@@]1(C)O[C@@H]1CC=C(C)C`, the AC50 in [1] was 7.85 µM (active); in assay [2], 6.62 µM (active); in [3] it was 9.12 µM (active); in assay [6], 6.98 µM (active); in assay [8], 5.83 µM (active); in assay [10] it was 7.73 µM (active). The concentration at half-maximal activity (AC50) was 8.37 µM (active) in [12] and 1.99 µM (active) in assay [16]. The result in assay [4], in assay [5], in assay [7], in assay [9], in assay [11] and in assay [13] was inactive. Besides, the result in assay [14], in assay [15], in [17], in assay [18], in assay [19] and in assay [20] was inactive.

As to `CC(C)(C)C(O)(CCc1ccc(Cl)cc1)Cn1cncn1` (centres undefined), the result in assay [1], in assay [2], in assay [3], in assay [4], in assay [5] and in [6] was inactive. Also, the outcome in [7], in assay [8], in assay [9], in assay [10], in assay [11] and in [12] was inactive. In addition, the outcome in [13], in assay [14], in assay [15], in [16], in assay [17] and in [18] was inactive. Also, the result in assay [19] and in assay [20] was inactive.

For `CCC12COCN1COC2`, the result in assay [1], in [2], in assay [3], in assay [4], in assay [5] and in [6] was inactive. Moreover, the outcome in assay [7], in [8], in assay [9], in assay [10], in assay [11] and in [12] was inactive. For the same molecule, the result in [13], in assay [14], in [15], in [17], in assay [18] and in [19] was inactive. In addition, the result in assay [20] was inactive. Also, the AC50 in [16] was 4.32 µM (active).

Regarding `Nc1ccc(N=Nc2ccccc2)cc1`, the result in assay [1], in assay [2], in assay [3], in [4], in [5] and in assay [7] was inactive. Moreover, the outcome in assay [8], in [9], in assay [10], in [11], in assay [13] and in assay [14] was inactive. The outcome in [15], in assay [16], in assay [17], in assay [18], in assay [19] and in assay [20] was inactive. In [12], the AC50 was 16.8 µM (active).

`c1ccc2c(c1)oc1ccccc12`: the result in assay [1], in [2], in assay [3], in [4], in [5] and in assay [6] was inactive. The result in assay [7], in [8], in assay [9], in assay [10], in assay [11] and in assay [12] was inactive. Besides, the outcome in assay [13], in assay [14], in [15], in [16], in assay [17] and in assay [18] was inactive. The outcome in assay [19] and in assay [20] was inactive.

As for `CN(C)[C@@H]1C(=O)C(C(N)=O)=C(O)[C@@]2(O)C(=O)C3=C(O)c4c(O)cccc4[C@@](C)(O)[C@H]3C[C@@H]12`, the result in assay [1], in [2], in assay [3], in assay [4], in [5] and in assay [6] was inactive. The outcome in [7], in [8], in assay [9], in assay [10], in assay [11] and in [12] was inactive. Also, the outcome in assay [13], in assay [14], in [15], in assay [16], in [17] and in [18] was inactive. Further, the result in assay [19] and in assay [20] was inactive.

The values are drawn from PubChem BioAssay (EPA / NIEHS).
